SNCA expr inh = Primary qHTS assay for inhibitors of alpha-synuclein gene (SNCA) expression | 0.17% of 140,000 active | Potency, µM (series often up to 57.2 µM), hits mostly inhibitors | HEK-293 SNCA-luciferase knock-in, luminescence, 24 h; further: nearly all actives have a fitted effect of over 45% in size
IP6K1 inhibitor = Primary qHTS assay for small molecule inhibitors of Inositol hexaphosphate kinase 1 (IP6K1). Inositol hexakisphosphate kinase 1 (Homo sapiens), Q92551. IP6K1 kinase, ADP-Glo luminescence, 2 h; hits give low values. activity change, % (series mostly up to about 58 µM). 0.81% of 140,000 active. AID 1645851, 2021; in the data active means activity change below about -25%
Target sequence (Q92551 whole entry, looked up): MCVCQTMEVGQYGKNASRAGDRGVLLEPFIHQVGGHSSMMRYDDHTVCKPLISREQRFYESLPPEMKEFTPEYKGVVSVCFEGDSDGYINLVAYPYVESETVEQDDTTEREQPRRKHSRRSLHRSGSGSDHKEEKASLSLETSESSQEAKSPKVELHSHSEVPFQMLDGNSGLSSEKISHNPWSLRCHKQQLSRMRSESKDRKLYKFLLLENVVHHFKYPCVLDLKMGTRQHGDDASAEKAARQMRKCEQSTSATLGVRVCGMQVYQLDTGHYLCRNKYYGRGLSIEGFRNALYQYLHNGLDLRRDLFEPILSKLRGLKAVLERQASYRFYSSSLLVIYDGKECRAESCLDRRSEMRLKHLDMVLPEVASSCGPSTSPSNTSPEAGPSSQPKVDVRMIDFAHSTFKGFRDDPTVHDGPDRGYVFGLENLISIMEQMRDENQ
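ADP-Glo luminescence measures ADP made by human IP6K1 during a 2 h RT reaction with ATP/IP6 (mix at 1.3 mM/130 uM); top library doses 57.5 and 19.1 uM final.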
SNCA viab count = GF-AFC viability counterscreen for inhibitors of alpha-synuclein gene (SNCA) expression; Potency, µM (titrated, usually from 57.1 µM), usual class: cytotoxic; 0.12% of 150,000 active; HEK-293-SNCA-luc viability, GF-AFC fluorescence, 24 h; further: nearly all actives have a fitted effect of over 30% in size
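HEK-293-SNCA-luc cells (1500/well) plated 24 h, then exposed 24 h to a dilution series; GF-AFC added 30 min at 37C, fluorescence 405/540 nm; normalised to medium-only and DMSO wells, Hill fit.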
KDM5B inh = Primary screen for KDM5B Histone Demethylases FDH-coupled qHTS; Lysine-specific demethylase 5B (Homo sapiens), Q9UGL1; Potency, µM (doses to about 57.7 µM), actives largely listed as inhibitors; KDM5B demethylase, FDH-coupled NADH fluorescence (FDH is formaldehyde dehydrogenase); 2.6% of 220,000 active; AID 1347165, 2019; further: nearly all actives have a fitted effect of over 70% in size
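Compound dilutions met 200 nM (final) KDM5BΔAP for 10 min at room temperature before substrate addition. The substrate mix held 12.5 µM H3K4me3 with cofactors 25 µM α-ketoglutarate and 50 µM Fe²⁺. NADH signal gain over 30 min defined activity.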
Hits are given with their value; . = inactive; ? = inconclusive; / = not tested or not shown; [ ] = another dose, or the depositor's remark. This is a sample that favours compounds with a hit; in the whole collection about 2.9% have one here. Unless noted, the call rests on the fitted dose curve; in most records, active means well fitted curve in the direction sought with a large enough effect; inconclusive means small, poorly fitted or top-dose-only effect, or another doubt; inactive means no such curve, though single readings can be large; an effect the other way counts as inactive or inconclusive.

SMILES	SNCA expr inh	IP6K1 inhibitor	SNCA viab count	KDM5B inh
O=C(c1ccc(-c2ccco2)cc1)N1CCOC(c2ccccc2)C1 (centres undefined)	.	.	.	28µM
CCOc1ccc(/C=C/c2nc3ccccc3n2S(=O)(=O)c2cccc(Cl)c2)cc1	.	-31	.	.
Cn1cnc2c1c(=O)n(CCCSCc1cccc(Br)c1)c(=O)n2C	/	/	/	.
O=C1NCCCc2[nH]c(-c3cc(-c4cccc(F)c4)no3)nc21	.	.	.	?
CC(C)(C)c1ccc(C(=O)Nc2cc(-c3nc4ccccc4o3)ccc2Cl)cc1	.	.	.	?
CC(C)(C)c1nc(C(=O)N2CCCC2)n2ccccc12	?	.	.	112µM
CC1(CCCCc2ccccc2)COc2ccc(C(=O)NCCc3cnc[nH]3)cc2N1 (centres undefined)	.	.	.	32µM
O=C(CCC[C@H]1NC[C@@H]2CC1CN(Cc1ccccc1)C2)N1CCCC1	.	.	.	.
CNC(=O)c1cc(NC(=O)C2CCC2)cc2nc(C)ccc12	.	.	.	32µM
CCCCNC(=O)c1cc(NC(=O)CC)cc2nc(C)ccc12	.	.	.	25µM
COc1cc(F)ccc1-c1cc2c(ccn2Cc2ccncc2)c(N2CCOCC2)n1	.	.	.	35µM
CCN1CCN(CCNC(=O)CN2CC3CC(C2)[C@H]2CCCC(=O)N2C3)CC1 (some centres undefined)	.	.	.	.
CC1=[N+]([O-])C(C)(C)C(c2ccc(Cl)cc2)=[N+]1[O-]	/	/	/	.
O=C(c1ccn2nccc2c1)N1CCOCC1	.	.	.	32µM
COc1cc(OC)cc(C(=O)N2CCC3(CC2)N=C(c2ccc(Cl)cc2)NO3)c1	.	.	.	?
O=C1NCCCCCN(Cc2ccc(F)cc2F)[C@H]2CCC[C@@H]12	.	.	.	?
CNC(=O)C1(C)CN(Cc2ccccc2)Cc2ccc(NCC(C)C)nc21 (centres undefined)	.	.	.	?
Cc1ccc(-c2ccc3nnc(CNC(=O)COc4ccccc4)n3n2)cc1C	.	.	.	28.2µM
COCCN1C(=O)c2ccccc2C(C(=O)NCCc2c[nH]c3ccccc23)C12CCCC2 (centres undefined)	.	.	.	22.4µM
Cc1nc(NC(=O)C2c3ccccc3C(=O)N(C3CCCC3)C23CCCC3)sc1C (centres undefined)	.	.	.	22.4µM
Cc1cncc(NC(=O)CC2COc3ccc(C(=O)N(C)C)cc3N2C)c1 (centres undefined)	.	.	.	.
COCCNC(=O)Cc1c[nH]c2ncc(-c3ccccc3)cc12	.	.	.	39.8µM
CC(C)(C)c1ccc(C(CC(=O)O)NC(=O)c2ccc(-c3ccccc3)cc2)cc1 (centres undefined)	/	/	/	.
O=C(c1ccc(-c2ccc(CO)cc2)nc1)N1CCC(Oc2cccnc2)CC1	.	.	.	.
COc1ccc(CN2C[C@H](COCc3ccccc3)Oc3ncccc3[S+]2(=O)[O-])cc1	.	.	.	/
SMILES	SNCA expr inh	IP6K1 inhibitor	SNCA viab count	KDM5B inh
CN1CCN(c2ccc(-c3cn(C)c(=O)n4cc(CNc5ccccc5)nc34)cn2)CC1	.	.	.	28µM
Cc1cccc(OC[C@H]2C[C@@H](NC(=O)c3ccccc3)[C@H](O)[C@@H]2O)n1	.	.	.	35.5µM
COc1cccc(-c2ccnc3nc(Cc4ccc(F)cc4)nn23)c1	.	.	.	25µM
CC(C)C(=O)NCC1CN(Cc2ccccc2)C(=O)c2c(ccnc2-c2ccc(OCC(=O)O)cc2)O1 (centres undefined)	2.8µM	.	?	?
Cc1cc(=O)n(C(C)C(=O)NCc2ccccc2Cl)c2c1c(C)nn2-c1ccccc1 (centres undefined)	.	.	.	.
Cn1cnc2cc(-c3ccccc3)cc(C(=O)NCc3cccnc3)c21	.	.	.	31.6µM
COc1ccc(CNC2(Cc3cc(-c4ccc(OC)cc4)on3)COC2)cc1	.	.	.	.
COc1cc(-c2nc(-c3c(C)noc3C)cc3c2cc(C)n3C)ccn1	.	.	.	.
CCC(=O)c1cc2c(cc1NC(=O)c1ccccc1F)OCCO2	.	.	.	.
CCOc1ccc(NC(=O)CSc2nc3ccsc3c(=O)[nH]2)cc1	/	/	/	.
CNc1ncccc1C(=O)N1CCc2nc(-c3cn[nH]c3)[nH]c2C1	.	.	.	28.2µM
Cn1cnc2cc(-c3ccc(F)cc3)cc(C(=O)NCc3cccnc3)c21	.	.	.	31.6µM
CNC(=O)c1cc2cc(-c3c(C)noc3C)nc(-c3cccnc3OC)c2o1	.	.	.	35.5µM
C[N+](C)(C)c1ccc(/C=N/N=C/c2ccccc2)cc1	/	/	/	.
CCOC(=O)c1ccc(NC(=O)CSc2ncc(S(=O)(=O)c3ccc(C)c(Cl)c3)c(=O)[nH]2)cc1	.	-49	.	.
O=C(NCc1nnc2ccc(-c3ccc(Cl)cc3)nn12)c1cccc(Br)c1	.	.	.	28.2µM
COCCN1CCC2(C1)CN(C)c1ccc(C(=O)NCc3ccccc3)cc12 (centres undefined)	.	.	.	35.5µM
Cc1cccc(C(=O)Nc2sc3c(c2C(=O)N2CCN(C)CC2)CCC3)c1	/	/	/	.
Cc1nc(-c2cccc(Cl)c2)n(Cc2nc(-c3ccc(OC(C)C)cc3)oc2C)c(=O)c1CCO	.	.	.	11µM
COc1ccc(CN2CC3(CCN(C(=O)Nc4ccccc4F)CC3)C2=O)cc1	.	.	.	.
Cc1ccnc(NC(=O)C2c3ccccc3C(=O)N(CC(C)C)C23CCCC3)c1 (centres undefined)	.	.	.	22.4µM
CN(C)c1cccc(-c2nccc3c(=O)cc(N4CCOCC4)oc23)c1	.	.	.	35µM
Cc1ccc2nc3c(n2c1)C(c1ccccc1OCCN(C)C)CC(=O)NC3 (centres undefined)	.	.	.	32µM
c1cc(Cn2ccc3c(N4CCOCC4)nc(-c4cncnc4)cc32)ccn1	.	.	.	.
Cc1ccc2c(C(=O)N3CCN(c4ccc(F)cc4)CC3)cc(NC(=O)C(C)C)cc2n1	.	.	.	?
SMILES	SNCA expr inh	IP6K1 inhibitor	SNCA viab count	KDM5B inh
CC(Oc1cccc(Cl)c1)C(=O)N1CCN(c2cc(-c3cccs3)[nH]n2)CC1 (centres undefined)	?	.	.	?
O=C(NC1CC1)c1cc2cccnn2n1	.	.	.	32µM
CCOC(=O)C1(Cc2ccccc2F)CCCN(C(=O)c2ccc(-n3ccnc3)cc2)C1 (centres undefined)	.	.	.	.
Cc1noc(-c2ccc3c(c2)OCO3)c1C(=O)NCc1cc(F)cc(F)c1	.	.	.	28.2µM
COc1ccc(NC2CCCN(C(=O)COc3ccc(C)cc3)C2)cc1 (centres undefined)	/	/	/	.
CN(C)CCNC(=O)c1ccc2c(c1)C1(CCCN(CC3CC3)C1)CN2C (centres undefined)	.	.	.	35.5µM
O=C(c1ccc2nnc(-c3ccc(Cl)cc3)n2c1)N1CCCC1	?	.	.	/

Compound activity: PubChem, National Center for Advancing Translational Sciences (NCATS)
